# Measured values from the supplement of paper PMC6411743.
# ± gives the standard deviation of the averaged measurements. About 5,400 targets were measured; listed, in parts, are those with the largest changes and a random draw of the rest.
# Molecular target: T1, UniProt P35613|P35613-2
# T1 sequence (whole entry): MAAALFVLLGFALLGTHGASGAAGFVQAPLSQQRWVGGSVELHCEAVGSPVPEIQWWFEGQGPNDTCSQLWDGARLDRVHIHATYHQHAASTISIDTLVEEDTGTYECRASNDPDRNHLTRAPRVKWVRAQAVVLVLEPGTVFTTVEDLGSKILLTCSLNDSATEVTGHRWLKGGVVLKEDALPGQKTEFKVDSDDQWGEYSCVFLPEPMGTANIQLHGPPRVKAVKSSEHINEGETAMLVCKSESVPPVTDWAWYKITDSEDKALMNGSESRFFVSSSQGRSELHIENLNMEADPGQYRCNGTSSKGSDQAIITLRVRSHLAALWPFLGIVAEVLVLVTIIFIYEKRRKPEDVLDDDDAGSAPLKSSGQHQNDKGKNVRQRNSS
# Assay: NP40-soluble protein abundance relative to vehicle (solubility fold change) (ratio); higher = more soluble protein in presence of GTP
# Experimental: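 Solubility proteome profiling in Jurkat crude lysate. Lysate was treated with Mg-GTP (0.1-10 mM) for 10 min at room temperature and 3 min at 37 °C, then solubilised with 0.8% NP40 and benzonase, followed by ultracentrifugation. Proteins were quantified by TMT10 LC-MS/MS; the value is the NP40-soluble abundance relative to the NP40-processed vehicle, from 3 independent experiments.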
smiles,measurement,setting,value
Nc1nc2c(ncn2[C@@H]2O[C@H](COP(=O)(O)OP(=O)(O)OP(=O)(O)O)[C@@H](O)[C@H]2O)c(=O)[nH]1 [guanosine triphosphate],NP40-soluble protein abundance,concentration: 0.1mM,0.873 ± 0.045
same,NP40-soluble protein abundance,concentration: 0.5mM,0.877 ± 0.074
same,NP40-soluble protein abundance,concentration: 1mM,0.91 ± 0.042
same,NP40-soluble protein abundance,concentration: 2mM,0.881 ± 0.081
same,NP40-soluble protein abundance,concentration: 4mM,0.878 ± 0.062
same,NP40-soluble protein abundance,concentration: 6mM,0.91 ± 0.087
same,NP40-soluble protein abundance,concentration: 8mM,0.872 ± 0.099
same,NP40-soluble protein abundance,concentration: 10mM,0.881 ± 0.065
